# Assay results reported in PubChem BioAssay (NCATS).
# Where “and” joins values, the source holds several entries; their conditions need not be identical. Identical values can stand only once. Results filed as inconclusive are left out. Where a call stands in place of a potency, no number is given. Calls of active or inactive are those of the source. Unless noted, the call rests on the fitted dose curve; in most records, active means well fitted curve in the direction sought with a large enough effect; inconclusive means small, poorly fitted or top-dose-only effect, or another doubt; inactive means no such curve, though single readings can be large; an effect the other way counts as inactive or inconclusive.
# What was measured:
# [1] = qHTS drug screen for cell cycle checkpoint inhibitors in PARPi-resistant BRCA-mutant ovarian cancer cell lines. (AID 1963452; calls by dose curve); conditions: PEO1/OlaR viability, CellTiter-Glo luminescence, 96 h, stronger effect = lower value
# Method in brief: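 PEO1, PEO4 and PEO1/OlaR ovarian cancer cells, 600 per well, exposed 96 h at 37C to a dilution series. Viability read by CellTiter-Glo luminescence, normalized to DMSO and empty wells; activity summarized as Z-AUC.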
# [2] = Cellular Toxicity (caspase-3) SHSY5Y (AID 657); conditions: SH-SY5Y caspase-3 activation, DMSO zero, 10 µM staurosporine = 100%; series mostly up to 91.7 µM
# Method in brief: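 SH-SY5Y human neuroblastoma cells (1500/well) were treated with compounds for 16 h at 37 °C, then Caspase-Glo 3/7 luminescence was read after 1 h at room temperature. Data normalized to DMSO and 10 uM staurosporine; AC50 from Hill fits.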
# [3] = Cellular Toxicity (caspase-3) SK-N-SH (AID 661); conditions: SK-N-SH caspase-3 activation, qHTS, DMSO as zero, staurosporine as full; series mostly up to 91.7 µM
# Method in brief: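 Human SK-N-SH neuroblastoma cells, 1500/well, were exposed to compounds for 16 hours at 37 °C. Caspase-Glo 3/7 luminescence was normalized to DMSO (basal) and 10 uM staurosporine (100%), and AC50 came from a Hill fit.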
# [4] = Cellular Toxicity (caspase-3) NIH 3T3 (AID 666); conditions: NIH 3T3 caspase-3 activation, apoptosis/toxicity, 0% DMSO, 100% is 100 µM tamoxifen; series mostly up to 92.2 µM;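 further: caspase signal read after 16 h compound exposure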
# Method in brief: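 Mouse NIH 3T3 fibroblasts (1000/well) treated 16 h at 37 C; caspase-3/7 activity measured by Caspase-Glo 3/7 luminescence after 20 min. Normalized to DMSO and 100 uM tamoxifen; AC50 from Hill fits.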
# [5] = molecular target: Cytochrome P450 3A4 (Homo sapiens) (UniProt P08684); assay: qHTS Assay for Inhibitors and Substrates of Cytochrome P450 3A4 (AID 884); conditions: recombinant CYP3A4, Luciferin-PPXE luminescence; series mostly up to 57.1 µM; further: nearly all actives have a fitted effect of over 50% in size; further: potency means the concentration at half of the fitted maximal effect
# Method in brief: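 20 nM human CYP3A4 with 25 uM Luciferin-PPXE (at KM) in 200 mM KPO4, preincubated 10 min with compound; NADPH regeneration started a 60 min RT reaction. Luciferin detected by luminescence, normalized to 57 uM ketoconazole as full inhibition.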
# [6] = MultiTox-Fluor Cytotoxicity Assay - LYMP1-001 - Live Cells (AID 947); conditions: LYMP1-001 lymphoblastoid cells, live-cell protease fluorescence viability; series mostly up to 92.2 µM
# [7] = MultiTox-Fluor Cytotoxicity Assay - LYMP1-002 - Dead Cells (AID 960); conditions: LYMP1-002 lymphoblastoid cells, dead-cell protease fluorescence; series mostly up to 46.1 µM; further: nearly all actives have a fitted effect of over 60% in size
# Method in brief: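 Human lymphoblastoid LYMP1-002 cells, 2500/well, treated 16 h at 37 C; dead-cell protease cleavage of bis-AAF-R110 read by fluorescence (485/520); normalized to DMSO and 15 uM tetraoctylammonium bromide; AC50 from Hill fit.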
# [8] = Cell Viability - LYMP2-004 (AID 966); conditions: LYMP2-004 lymphoblastoid cell viability, qHTS; series mostly up to 92.2 µM; further: nearly all actives have a fitted effect of over 65% in size
# Method in brief: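 Lymphoblastoid LYMP2-004 cells, 2500 per well, were preincubated for 5 hr and then treated with compound for 24 h at 37 C in complete medium. Viability was read as cellular ATP by CellTiter-Glo luminescence, and AC50 values were taken from Hill fits to concentration-response data.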
# [9] = Cell Viability - LYMP2-005 (AID 967); conditions: LYMP2-005 lymphoblastoid cell viability; series mostly up to 92.2 µM
# Method in brief: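 CellTiter-Glo luminescence (cellular ATP) read-out; LYMP2-005 lymphoblastoid cells, 2500/well, 5 h pre-incubation, then 24 h compound exposure at 37 C in complete medium. Tetraoctylammonium bromide positive control; AC50 by standard Hill fit.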
# [10] = Cell Viability - LYMP2-009 (AID 968); conditions: LYMP2-009 lymphoblastoid cell viability; series mostly up to 92.2 µM; further: nearly all actives have a fitted effect of over 55% in size
# [11] = Cell Viability - LYMP2-008 (AID 980); conditions: LYMP2-008 lymphoblastoid cell viability, qHTS; series mostly up to 92.2 µM; further: nearly all actives have a fitted effect of over 60% in size
# Method in brief: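 LYMP2-008 lymphoblastoid cells (2500/well) plated 5 h, then treated 24 h at 37 C in complete medium. Viability read as intracellular ATP by CellTiter-Glo luminescence after 30 min at room temperature; AC50 from Hill fits.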
# [12] = molecular target: Glucocorticoid receptor (Homo sapiens) (UniProt P04150); assay: qHTS assay for small molecule agonists of glucocorticoid receptor signaling (AID 588532; active means well fitted curve in the direction sought with a large enough effect in the signal ratio, with a control signal flat; the % refers to the signal ratio); conditions: HeLa MMTV-bla, beta-lactamase ratio, agonist, 18 h; stronger effect = higher value; percent of dexamethasone control, DMSO zero
# Method in brief: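 Agonist-mode qHTS: GRE-driven beta-lactamase in HeLa cells exposed 18 h to titrated compounds (up to 92 uM), then CCF4 ratio read after 2 h at RT; Hill-fitted EC50, efficacy relative to 0.1 uM dexamethasone.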
# [13] = molecular target: Glucocorticoid receptor (Homo sapiens) (UniProt P04150); assay: qHTS assay for small molecule antagonists of glucocorticoid receptor signaling (AID 588533; active means well fitted inhibition curve with a large enough effect in the signal ratio, with a control signal flat, not every such curve was filed as active; the % refers to the signal ratio;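 further: cells stimulated with 2 nM dexamethasone as agonist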); conditions: HeLa MMTV-bla, GRE beta-lactamase ratio, antagonist mode, 18 h; series mostly up to 76.8 µM
# Method in brief: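 Antagonist-mode qHTS: compound titrations added to GRE-bla HeLa cells, then dexamethasone 2 nM final; 18 h, 37 C. CCF4 FRET fluorescence normalized to dexamethasone and DMSO; IC50 from Hill fit.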
# [14] = molecular target: Peroxisome proliferator-activated receptor gamma (Homo sapiens) (UniProt P37231); assay: qHTS assay for small molecule agonists of peroxisome proliferator-activated receptor gamma signaling (AID 588536; active means well fitted curve in the direction sought with a large enough effect in the signal ratio, with a control signal flat, not every such curve was filed as active; the % refers to the signal ratio); conditions: HEK293 PPARg-UAS-bla, beta-lactamase ratio, 16 h, percent of rosiglitazone response, DMSO as zero; series mostly up to 76.7 µM
# Method in brief: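 HEK293 UAS-bla reporter line, 1% charcoal/dextran FBS; titration, 16 h, 37 C; CCF4 loading 2 h RT; fluorescence 460/530 nm. Normalized to rosiglitazone 2 uM = 100%, DMSO = 0%.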
# [15] = molecular target: Vitamin D3 receptor (Homo sapiens) (UniProt P11473); assay: qHTS assay for small molecule agonists of vitamin D receptor signaling (AID 588543; calls by dose curve); conditions: HEK293T VDR-UAS-bla, beta-lactamase ratio, 16 h; series mostly up to 76.8 µM
# Method in brief: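 GeneBLAzer VDR-UAS-bla HEK293T cells in 2% charcoal-stripped FBS medium were dosed with compound titrations for 16 h at 37 °C; CCF4 β-lactamase readout (405 nm ex, 460/530 nm em). EC50 and efficacy from Hill fits, normalized to 50 nM calcitriol (100%) and DMSO (0%).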
# [16] = molecular target: Thyroid hormone receptor beta (Homo sapiens) (UniProt P10828); assay: qHTS assay for small molecule antagonists of thyroid hormone receptor beta signaling (AID 588547; active means well fitted inhibition curve with a large enough effect in the signal ratio, with a control signal flat, not every such curve was filed as active; the % refers to the signal ratio;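 further: cells stimulated with 0.4 nM T3 agonist during compound exposure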); conditions: TR-UAS-bla HEK293, beta-lactamase ratio, antagonist mode, 18 h
# Method in brief: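 Inhibition of T3-driven (0.4nM final) beta-lactamase reporter activity was measured over 0.59 nM to 92 uM compound after 18 h at 37 C. The cells were GripTite HEK293 TR-UAS-bla in charcoal/dextran-stripped serum, with CCF4 ratio read-out and IC50 from Hill fits.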
# [17] = qHTS assay for small molecule activators of the p53 signaling pathway (AID 651743; active means well fitted activation curve with a large enough effect in the signal ratio, not every such curve was filed as active; the % refers to the signal ratio); conditions: HCT-116 p53RE-bla, beta-lactamase FRET ratio, 16 h; activation: stronger effect = higher value
# Method in brief: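 Read-out is fluorescence intensity from the LiveBLAzer B/G FRET substrate, added for 2 hours at room temperature after HCT-116 p53RE-bla cells had been incubated with compounds for 16 hours at 37 C.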
# [18] = qHTS assay for small molecule disruptors of the mitochondrial membrane potential - 5 hr assay (AID 651755; calls by dose curve; further: nearly all actives have a fitted effect of over 40% in size); conditions: JC-1-type ratio dye; series mostly up to 92.2 µM
# Method in brief: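 HepG2, 2,000 cells/well, overnight attach; cpd or DMSO 5 hr, 37C/5% CO2; Mito-MPS 30 min 37C; fluor 490/535 + 540/590 nm.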
# [19] = molecular target: Tumor necrosis factor (Homo sapiens) (UniProt P01375); assay: qHTS assay to identify small molecules that stimulate Tumor Necrosis Factor-alpha (TNF-alpha) secretion (AID 651757; active means well fitted curve in the direction sought with a large enough effect in the signal ratio; the % refers to the signal ratio); conditions: Human cells, HTRF 665/615 ratio; series mostly up to 92.2 µM
# Method in brief: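 THP-1 cells (3000/well) exposed to compounds 17 hrs at 37 C. Secreted TNF-alpha detected by HTRF with cryptate- and XL665-labeled anti-TNF-alpha antibodies after 3 hr at room temperature.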
# [20] = molecular target: Nuclear receptor subfamily 1 group I member 2 (Rattus norvegicus) (UniProt Q9R1A7); assay: qHTS assay for small molecule activators of the rat pregnane X receptor (rPXR) signaling pathway (AID 651751; call rule not given here); conditions: rPXR reporter cells, luciferase (One-Glo), 24 h
# [21] = measured here: PEO1 parental Z-AUC
# Sequence of Vitamin D3 receptor (Homo sapiens) (P11473 whole entry, looked up): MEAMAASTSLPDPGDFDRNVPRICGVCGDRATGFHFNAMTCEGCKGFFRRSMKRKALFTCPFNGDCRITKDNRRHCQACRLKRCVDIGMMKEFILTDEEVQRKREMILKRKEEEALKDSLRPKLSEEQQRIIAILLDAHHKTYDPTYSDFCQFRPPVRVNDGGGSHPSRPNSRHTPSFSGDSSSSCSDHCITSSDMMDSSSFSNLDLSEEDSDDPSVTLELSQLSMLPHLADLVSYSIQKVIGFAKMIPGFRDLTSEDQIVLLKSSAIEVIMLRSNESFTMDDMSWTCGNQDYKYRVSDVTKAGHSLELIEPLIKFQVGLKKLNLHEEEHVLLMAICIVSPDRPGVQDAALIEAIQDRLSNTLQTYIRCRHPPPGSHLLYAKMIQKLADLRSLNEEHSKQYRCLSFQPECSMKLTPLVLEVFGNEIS
# Sequence of Thyroid hormone receptor beta (Homo sapiens) (P10828 whole entry, looked up): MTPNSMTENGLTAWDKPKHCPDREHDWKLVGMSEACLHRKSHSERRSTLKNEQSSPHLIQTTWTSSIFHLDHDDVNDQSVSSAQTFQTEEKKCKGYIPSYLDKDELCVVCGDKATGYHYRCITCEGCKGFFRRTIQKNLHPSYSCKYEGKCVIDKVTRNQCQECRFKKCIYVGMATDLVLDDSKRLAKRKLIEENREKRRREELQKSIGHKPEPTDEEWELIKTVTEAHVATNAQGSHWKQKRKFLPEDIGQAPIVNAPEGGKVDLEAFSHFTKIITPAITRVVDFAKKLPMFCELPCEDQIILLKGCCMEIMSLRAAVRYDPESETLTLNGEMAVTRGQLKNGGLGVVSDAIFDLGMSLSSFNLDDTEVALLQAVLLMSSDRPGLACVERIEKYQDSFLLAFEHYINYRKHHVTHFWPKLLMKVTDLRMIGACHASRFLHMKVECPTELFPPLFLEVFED
# Sequence of Peroxisome proliferator-activated receptor gamma (Homo sapiens) (P37231 whole entry, looked up): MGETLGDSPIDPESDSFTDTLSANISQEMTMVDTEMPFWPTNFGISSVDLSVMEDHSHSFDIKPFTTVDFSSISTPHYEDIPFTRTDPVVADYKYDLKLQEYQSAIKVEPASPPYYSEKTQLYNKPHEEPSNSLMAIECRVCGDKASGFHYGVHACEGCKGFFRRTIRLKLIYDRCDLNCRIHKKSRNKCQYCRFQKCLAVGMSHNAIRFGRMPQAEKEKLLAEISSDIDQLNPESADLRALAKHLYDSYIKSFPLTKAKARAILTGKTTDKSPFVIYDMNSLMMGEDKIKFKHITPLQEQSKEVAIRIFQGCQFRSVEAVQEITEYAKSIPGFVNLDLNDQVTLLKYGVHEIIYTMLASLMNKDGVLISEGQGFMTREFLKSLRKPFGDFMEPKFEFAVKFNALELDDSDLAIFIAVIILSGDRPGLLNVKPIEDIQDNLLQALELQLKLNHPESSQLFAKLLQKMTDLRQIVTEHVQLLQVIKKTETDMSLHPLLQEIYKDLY
# Sequence of Cytochrome P450 3A4 (Homo sapiens) (P08684 whole entry, looked up): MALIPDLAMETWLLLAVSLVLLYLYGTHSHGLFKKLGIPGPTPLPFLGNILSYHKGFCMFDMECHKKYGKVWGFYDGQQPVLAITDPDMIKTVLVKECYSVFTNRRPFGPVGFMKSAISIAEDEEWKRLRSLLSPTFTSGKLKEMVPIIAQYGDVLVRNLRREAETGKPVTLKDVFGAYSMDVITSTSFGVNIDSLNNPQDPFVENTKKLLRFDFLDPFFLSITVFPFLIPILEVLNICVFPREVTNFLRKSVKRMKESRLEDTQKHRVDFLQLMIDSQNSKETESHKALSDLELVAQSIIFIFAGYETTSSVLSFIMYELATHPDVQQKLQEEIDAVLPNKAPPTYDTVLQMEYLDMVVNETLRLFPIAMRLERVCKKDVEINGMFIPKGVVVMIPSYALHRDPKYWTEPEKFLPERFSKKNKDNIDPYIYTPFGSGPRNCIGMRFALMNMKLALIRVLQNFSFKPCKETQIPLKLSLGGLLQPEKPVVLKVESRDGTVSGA
# Sequence of Nuclear receptor subfamily 1 group I member 2 (Rattus norvegicus) (Q9R1A7 whole entry, looked up): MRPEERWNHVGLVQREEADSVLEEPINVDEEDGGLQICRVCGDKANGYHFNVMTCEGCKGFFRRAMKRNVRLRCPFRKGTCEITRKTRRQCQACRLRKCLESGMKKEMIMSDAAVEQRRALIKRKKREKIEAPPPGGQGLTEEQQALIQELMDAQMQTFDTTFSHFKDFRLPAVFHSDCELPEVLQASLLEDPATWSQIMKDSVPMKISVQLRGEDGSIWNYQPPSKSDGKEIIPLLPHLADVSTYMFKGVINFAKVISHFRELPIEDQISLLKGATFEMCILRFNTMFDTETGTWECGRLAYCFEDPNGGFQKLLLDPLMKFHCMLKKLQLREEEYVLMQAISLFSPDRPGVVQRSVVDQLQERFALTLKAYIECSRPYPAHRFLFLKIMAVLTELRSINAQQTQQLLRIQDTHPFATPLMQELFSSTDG
# Sequence of Glucocorticoid receptor (Homo sapiens) (P04150 whole entry, looked up): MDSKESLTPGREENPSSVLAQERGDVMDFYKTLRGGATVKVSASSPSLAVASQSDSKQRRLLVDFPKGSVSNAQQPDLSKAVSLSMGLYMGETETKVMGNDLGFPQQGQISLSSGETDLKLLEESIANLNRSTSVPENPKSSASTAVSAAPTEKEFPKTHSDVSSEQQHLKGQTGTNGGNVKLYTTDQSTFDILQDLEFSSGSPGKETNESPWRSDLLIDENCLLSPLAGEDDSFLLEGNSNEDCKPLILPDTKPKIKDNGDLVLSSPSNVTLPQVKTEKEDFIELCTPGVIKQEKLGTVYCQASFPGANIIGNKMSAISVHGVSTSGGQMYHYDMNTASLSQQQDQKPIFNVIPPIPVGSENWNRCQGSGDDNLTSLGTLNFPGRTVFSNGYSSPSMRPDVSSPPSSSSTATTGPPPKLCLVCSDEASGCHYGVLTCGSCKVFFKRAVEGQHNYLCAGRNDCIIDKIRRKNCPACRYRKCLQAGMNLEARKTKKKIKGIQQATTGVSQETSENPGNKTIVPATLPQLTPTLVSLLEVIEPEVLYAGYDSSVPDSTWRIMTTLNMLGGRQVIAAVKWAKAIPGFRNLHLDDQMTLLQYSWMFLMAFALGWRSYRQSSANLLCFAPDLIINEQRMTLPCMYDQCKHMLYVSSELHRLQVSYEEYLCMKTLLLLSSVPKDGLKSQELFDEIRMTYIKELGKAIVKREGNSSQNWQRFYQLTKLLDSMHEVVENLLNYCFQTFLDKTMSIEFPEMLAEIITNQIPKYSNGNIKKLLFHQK
# Sequence of Tumor necrosis factor (Homo sapiens) (P01375 whole entry, looked up): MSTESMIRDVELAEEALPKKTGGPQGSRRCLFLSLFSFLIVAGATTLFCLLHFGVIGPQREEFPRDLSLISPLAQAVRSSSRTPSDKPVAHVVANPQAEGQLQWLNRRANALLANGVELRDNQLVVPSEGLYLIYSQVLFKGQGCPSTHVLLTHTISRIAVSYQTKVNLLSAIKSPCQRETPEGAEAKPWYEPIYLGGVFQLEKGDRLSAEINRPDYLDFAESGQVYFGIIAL
smiles,measurement,setting,value
C/C(O)=C(\C#N)C(=O)Nc1ccc(C(F)(F)F)cc1,Z-AUC,[1],-1.06 (inactive)
same,Z-AUC,[1]; [21],0.703
same,Z-AUC,[1]; measured here: PEO4 Z-AUC,-0.074
CCc1ccc(N(CC(C)C)S(=O)(=O)c2ccc(OCC3CCOCC3)c(CO)c2)cc1,Z-AUC,[1],-1.27 (inactive)
same,Z-AUC,[1]; [21],-0.28
same,Z-AUC,[1]; measured here: PEO4 Z-AUC,-0.861
O=C1CCc2ccccc2O1,outcome,[2],inactive
same,outcome,[3],inactive
same,outcome,[4],inactive
same,Potency,[5],inactive
same,Potency,[6],inactive
same,Potency,[7],inactive
same,Potency,[8],inactive
same,Potency,[9],inactive
same,Potency,[10],inactive
same,Potency,[11],inactive
same,activation,[12],-2.22% (inactive)
same,Potency,[13],inactive
same,outcome,[14],inactive
same,outcome,[15],inactive
same,activity change % (negative = inhibition),[16],-1.36% (inactive)
same,activation,[17],-0.942% (inactive)
same,Potency,[18],inactive
same,outcome,[19],inactive
same,max response,[20],3.11% (inactive)
O=c1cc(-c2cccc(O)c2)oc2c(O)c(O)ccc12,Potency,[5],15.8 µM (active)
c1ccc2scnc2c1,outcome,[2],inactive
same,outcome,[3],inactive
same,outcome,[4],inactive
same,Potency,[5],inactive
same,Potency,[7],inactive
same,Potency,[9],inactive
same,Potency,[10],inactive
same,Potency,[11],inactive
same,activation,[12],-6.61% (inactive)
same,Potency,[13],inactive
same,outcome,[14],inactive
same,outcome,[15],inactive
same,activity change % (negative = inhibition),[16],10.2% (inactive)
same,activation,[17],0.66% (inactive)
same,Potency,[18],inactive
same,outcome,[19],inactive
same,max response,[20],-1.2% (inactive)
Cc1cccc(O)c1,activation,[12],1.46% (inactive) and -4.97% (inactive)
same,Potency,[13],inactive
same,outcome,[14],inactive
same,activity change % (negative = inhibition),[16],-9.11% (inactive) and -4.09% (inactive)
same,activation,[17],-5.47% (inactive) and -2.85% (inactive)
same,max response,[20],-3.23% (inactive) and 0.598% (inactive)
CCCCCCCCCCCCC[N+](C)(C)Cc1ccccc1,Potency,[5],inactive
O=S(=O)(O)c1ccccc1,outcome,[2],inactive
same,outcome,[3],inactive
same,outcome,[4],inactive
same,Potency,[5],inactive
same,Potency,[6],inactive
same,Potency,[7],inactive
same,Potency,[8],inactive
same,Potency,[9],inactive
same,Potency,[10],inactive
same,Potency,[11],inactive
same,activation,[12],-5.18% (inactive)
same,Potency,[13],inactive
same,outcome,[14],inactive
same,outcome,[15],inactive
same,Potency,[18],inactive
same,outcome,[19],inactive
same,max response,[20],2.35% (inactive)
